# Data published in PubChem BioAssay (NCATS).
# Where “and” joins values, the source holds several entries; their conditions need not be identical. Identical values can stand only once. Inconclusive results are not listed. Calls of active or inactive are those of the source. Unless noted, calls come from the whole dose curve; as a rule, active = well fitted curve in the direction sought with a large enough effect; inconclusive = small, poorly fitted or top-dose-only effect, or another doubt; inactive = no such curve, though single readings can be large; an effect the other way counts as inactive or inconclusive.
# Key:
# [1] = AP1 Signaling Pathway (AID 357; active = well fitted curve in either direction with a large enough effect, not every such curve was filed as active;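 note: ME-180 reporter cells stimulated with EGF at its EC50 level; % is set by controls: 0 for no effect and ±100 for the full control effect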); conditions: ME-180 AP-1-bla reporter, EGF-induced, beta-lactamase ratio, 5 h
# Procedure, shortened: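 AP-1-bla ME-180 cells, Opti-MEM + 0.5% dialyzed FBS, plated overnight 37 °C. Cpd titration + EC50 EGF, 5 h 37 °C. CCF4 2.5 h RT; ex 405, em 460/530 ratio → %activity, AC50.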
# [2] = target: Cytochrome P450 1A2 (Homo sapiens) (UniProt P05177); test: p450-cyp1a2 (AID 410; calls by dose curve;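 note: -100% = full effect of reference inhibitor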)
# Procedure, shortened: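 Read-out is luminescence from luciferin produced by CYP1A2 demethylation of Luciferin-ME (100uM, at Km). Detection reagent stopped the 60 min NADPH-dependent reaction; signals were normalized to 57 uM furafylline.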
# [3] = NFAT Signaling Pathway (AID 444; active = well fitted curve in either direction with a large enough effect, not every such curve was filed as active;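 note: carbachol stimulus at about its EC50 of 1 µM final; % is set by controls: 0 for no effect and ±100 for the full control effect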); conditions: Jurkat NFAT-bla M1, carbachol, beta-lactamase ratio, 5 h
# Procedure, shortened: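 Jurkat cells with NFAT-driven β-lactamase reporter and co-expressed M1 receptor, stimulated with carbachol (final 1 uM, ~EC50), compound titration, 5 h at 37 °C. CCF4 loaded 1 h at RT; 460/530 nm ratio gave %activity and AC50.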
# [4] = Stat Signaling Pathway (AID 446; active = well fitted curve in either direction with a large enough effect, not every such curve was filed as active;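 note: ME-180 cervical cancer cells given 40 pM IL-6 alongside compound; SIE-controlled beta-lactamase reporter measured as 460/530 nm FRET emission ratio; % is set by controls: 0 for no effect and ±100 for the full control effect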); conditions: ME-180 (cervical carcinoma) SIE beta-lactamase reporter, IL-6 stimulated, 5 h
# Procedure, shortened: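 Compound effects on IL-6-induced STAT reporter activity were measured in ME-180 cells. After overnight culture, cells were co-treated with 40 pM IL-6 for 5 hrs before beta-lactamase substrate loading at room temperature.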
# [5] = target: Glucocorticoid receptor (Homo sapiens) (UniProt P04150); test: GR-EFC Redistribution (AID 451; calls by dose curve; note: potency is the fitted concentration of half-maximal effect); conditions: CHO-K1 GR-EFC translocation, beta-gal luminescence, 2 h
# Procedure, shortened: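 CHO-K1 cells expressing nuclear EA and GR-ED fragments of b-gal; compounds titrated up to 46 uM final, 2 h at 37 C. GR nuclear translocation read as complemented b-gal luminescence after 1 h RT detection.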
# [6] = target: Mitogen-activated protein kinase 10 (Mus musculus) (UniProt Q61831); test: JNK3 AlphaScreen Assay (AID 530; active = well fitted curve in either direction with a large enough effect, not every such curve was filed as active;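 note: kinase came from lysate of stimulated human HepG2 cells; signal reports phosphorylation of biotinylated GST-cJun 1-79 at Ser73 with 10 µM ATP; % is set by controls: 0 for no effect and ±100 for the full control effect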)
# Procedure, shortened: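 HepG2 lysate (IL-1b/TNFa pre-activated) + biotin-GST-cJun 1-79 + anti-pSer73 cJun; cpd titration, 15 min RT; ATP 10 uM start; Tris pH 7.6, MgCl2, DTT, vanadate; beads in EDTA buffer; AlphaScreen.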
# [7] = target: 3',5'-cyclic-AMP phosphodiesterase 4B (Homo sapiens) (UniProt Q07343); test: qHTS Assay for Inhibitors of PDE-IV (AID 607; active = well fitted activation curve with a large enough effect in the main read-out, with a control signal flat, not every such curve was filed as active; note: % of control where 0% means no effect)
# Procedure, shortened: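 ACTOne HEK293 cells carry a modified cAMP-gated CNG channel and express endogenous PDE4; plated 1000 cells/well, compounds up to 22.9 uM final. Membrane-potential dye fluorescence (ex 535/em 590) was read; parental cells received 10 uM forskolin + 100 uM RO 20-1724.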
# [8] = qHTS Assay for Lipid Storage Modulators (AID 1519; calls by dose curve); conditions: Drosophila S3 cells, BODIPY lipid droplet/cell ratio, laser cytometry, cells loaded with oleic acid
# Procedure, shortened: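 Cells seeded at 5,000 per well were treated with compounds over a concentration series and loaded with oleic acid (400 uM, as added). Lipid droplet fluorescence (488 nm excitation, 500-530 nm channel) was read by laser-scanning cytometry and normalized to 20 uM Triacsin C.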
# [9] = Primary qHTS for small molecule stabilizers of the endoplasmic reticulum resident proteome: Secreted ER Calcium Modulated Protein (SERCaMP) assay (AID 1508630); note: % is set by controls: 0 for no effect and ±100 for the full control effect
# Procedure, shortened: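 The SH-SY5Y reporter protocol was run at 3 concentrations up to 38.3 uM (primary) or 11 concentrations (follow-up): 16 h compound, 100 nM thapsigargin for 4 h, then extracellular luciferase luminescence.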
# [10] = target: Guanine nucleotide-binding protein G(i) subunit alpha-1 (Homo sapiens) (UniProt P63096); test: qHTS Assay for Inhibitors of RGS12 GoLoco Motif Activity (Green Fluorophore) (AID 879);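 note: 0% = labeled peptide with Gαi1 and full inhibition = labeled peptide alone without protein; negative values mean loss of peptide binding seen as reduced polarization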
# Procedure, shortened: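 A drop in FITC polarization marked displacement of the FITC-tagged RGS12 GoLoco peptide (10 nM) from Gαi1 (50 nM). Compounds were incubated 10 min at room temperature in Tris pH 7.5 buffer containing 150 mM NaCl, 0.1 mM GDP and 0.05% NP40; unlabeled peptide titration served as control.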
# [11] = target: Muscarinic acetylcholine receptor M1 (Rattus norvegicus) (UniProt P08482); test: qHTS Assay for Antagonists of Acetylcholine Muscarinic M1 Receptor: Measurement of IP-One Response (AID 944); note: nearly all actives have a fitted effect of over 75% in size
# Procedure, shortened: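 Antagonism was measured as loss of carbachol-driven (EC80) IP1 accumulation in CHO cells carrying rat M1, using a homogeneous IP-One TR-FRET kit read at 620 and 665 nm.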
# [12] = target: Pyruvate kinase (Leishmania mexicana) (UniProt Q27686); test: qHTS Validation Assay for Inhibitors of Leishmania Mexicana Pyruvate Kinase (AID 945);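 note: 0% = DMSO only neutral control wells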
# Procedure, shortened: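 Eight-point qHTS titrations in triplicate, data normalized to DMSO neutral control. Reaction: 0.2 nM LmPYK E451W mutant, 0.5 mM PEP, 0.1 mM ADP, 7 mM MgCl2, pH 7.2, one hour at room temperature; luminescent ATP detection.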
# [13] = target: Pyruvate kinase PKM (Homo sapiens) (UniProt P14618); test: qHTS Assay for Activators of Human Muscle Pyruvate Kinase (AID 954; active = well fitted curve in the direction sought with a large enough effect, not every such curve was filed as active;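 note: 0% = uninhibited enzyme and -100% = no enzyme or full thiadiazolimine inhibition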)
# Procedure, shortened: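 A coupled luminescent readout tracked ATP made from ADP by purified PKM2. Final conditions included 0.1 nM enzyme, PEP and ADP at 0.5 and 0.1 mM, pH 7.2 imidazole buffer with BSA, and a one-hour room-temperature reaction.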
# [14] = target: Alpha-galactosidase A (Homo sapiens) (UniProt P06280); test: Counterscreen for Glucocerebrosidase Inhibitors: qHTS Assay for Human alpha-Galactosidase at pH 4.5 (AID 992); note: 0% is about no effect
# Procedure, shortened: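 Citrate buffer pH 4.5, Tween-20 0.005%. Enzyme 2 nM, substrate 80 uM, 20 min RT. Stop pH 10. Fluorescence Ex 365/Em 440. AC50 by Hill fit.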
# [15] = target: alpha-glucosidase (Oryza sativa, rice) (UniProt Q653V4); test: Counterscreen for Glucocerebrosidase Inhibitors: qHTS Assay for Rice alpha-Glucosidase at pH 5.0 (AID 997);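 note: 0% = full activity with enzyme and -100% = basal without enzyme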
# Procedure, shortened: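 Endpoint fluorogenic assay at pH 5.0: compounds (0.7 nM to 77 uM) titrated against 4 nM rice enzyme and 400 uM 4-MU-alpha-glucoside for 20 min at room temperature; NaOH/glycine stop, read ex 365/em 440 nm, Hill-fitted AC50.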
# [16] = target: DNA repair nuclease/redox regulator APEX1 (Homo sapiens) (UniProt P27695); test: qHTS Validation Assay for Inhibitors of the Human Apurinic/apyrimidinic Endonuclease 1 (APE1) (AID 1705)
# Procedure, shortened: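 qHTS, 1536-well. APE1 + cpd 15 min RT → 50 nM TAMRA/BHQ-2 THF-abasic dsDNA substrate → kinetic fluorescence, 3 reads/60 s; delta(read3−read1) = reaction progress. No-enzyme buffer = negative control.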
# [17] = Counterscreen for APE1 Inhibitors: Fluorescent Dye Displacement Validation Assay (AID 1707);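 note: plate controls were ThO with dsDNA and no compound for no effect and ThO without dsDNA for full effect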
# Procedure, shortened: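 Signal: ThO fluorescence (ex 480 nm/em 540 nm) on binding 50 nM dsDNA; displacement by test compound reduces it. Conditions: 250 nM dye, 50 mM Tris-HCl pH7.5, 2 mM MgCl2, 50mM NaCl, 0.01% Tween-20.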
# [18] = qHTS for differential inhibitors of proliferation of Plasmodium falciparum line GB4 (AID 1816); conditions: Potency: Plasmodium falciparum GB4 proliferation inhibition;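 note: potency is the fitted concentration of half-maximal effect; parasite growth measured after 72 h incubation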
# [19] = qHTS for differential inhibitors of proliferation of Plasmodium falciparum line 3D7 (AID 1876); note: potency is the fitted concentration of half-maximal effect
# [20] = qHTS for differential inhibitors of proliferation of Plasmodium falciparum line D10 (AID 1877);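 note: potency is the fitted concentration of half-maximal effect; parasites grown with compound for 72 h before DNA staining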
# [21] = qHTS for differential inhibitors of proliferation of Plasmodium falciparum line Dd2 (AID 1882); conditions: Potency: Plasmodium falciparum Dd2 proliferation inhibition; note: potency is the fitted concentration of half-maximal effect; nearly all actives have a fitted effect of over 65% in size
# Procedure, shortened: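 RBC culture, 0.3% parasitemia / 2.5% Hct final; cpd added by pin tool in DMSO; 72 h, 37 C, 5% CO2; lysis buffer + SYBR Green I, o/n RT dark; FI 485/535; norm. to artemisinin 0.29 uM and DMSO.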
# [22] = qHTS for differential inhibitors of proliferation of Plasmodium falciparum line W2 (AID 1883); conditions: Potency: Plasmodium falciparum W2 proliferation inhibition;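 note: potency is the fitted concentration of half-maximal effect; parasites grown with compound for 72 h before lysis and staining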
# [23] = qHTS for differential inhibitors of proliferation of Plasmodium falciparum line HB3 (AID 1886); conditions: Potency: Plasmodium falciparum HB3 proliferation inhibition;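 note: potency is the fitted concentration of half-maximal effect; parasites grown with compound for 72 h before SYBR Green readout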
# [24] = target: Ferritin light chain (Equus caballus) (UniProt P02791); test: qHTS Validation Assay for Identification of Novel General Anesthetics (AID 2323); note: % is set by controls: 0 for no effect and ±100 for the full control effect
# Procedure, shortened: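 Fluorescence at 535 nm (excitation 380 nm) reported loss of 1-AMA binding to horse-spleen apoferritin (10 uM) in PBS with 50% saturated 1-aminoanthracene, after 10 min room-temperature incubation with compound; values from Hill fits of normalized response.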
# [25] = target: ATP-dependent DNA helicase Q1 (Homo sapiens) (UniProt P46063); test: qHTS Validation Assay for Inhibitors of RecQ-Like Dna Helicase 1 (RECQ1) (AID 2353);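 note: plate controls were DMSO vehicle for no effect and enzyme-free control for full effect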
# Procedure, shortened: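 RECQ1T1 50 nM; forked duplex (20 bp + 30-nt ss tails) 200 nM, ATP 2 mM final; pH 8.0, 2 mM MgCl2, 2.5 ug/ml poly(dI-dC); 15 min compound preincubation; discontinuous kinetic read over 2 h at RT.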
# [26] = Validation screen for small molecules that induce DNA re-replication in MCF 10A normal breast cells (AID 463097); note: 0% is about no effect; nearly all actives have a fitted effect of over 60% in size
# Procedure, shortened: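 Image-based qHTS: normal breast cells are incubated with compound for 48 hr, stained with Hoechst, and scanned for total nuclear fluorescence. Compounds raising the fraction of nuclei with elevated DNA content count as re-replication inducers.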
# [27] = Quantitative high throughput screen for delayed death inhibitors of the malarial parasite plastid, 96 hour incubation (AID 488745); note: potency is the fitted concentration of half-maximal effect; nearly all actives have a fitted effect of over 70% in size
# Procedure, shortened: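 Two-generation (96 h) exposure of luciferase-reporter P. falciparum in erythrocytes, 2% hematocrit, 0.1% parasitemia final, 37 C, 5% CO2, RPMI 1640 with 0.5% Albumax. Growth inhibition scored by reduced luminescence.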
# [28] = Quantitative high throughput screen for delayed death inhibitors of the malarial parasite plastid, 48 hour incubation (AID 488752); note: potency is the fitted concentration of half-maximal effect; nearly all actives have a fitted effect of over 65% in size
# Procedure, shortened: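 Cultures: infected erythrocytes at final 2% hematocrit and 0.1% parasitemia in Albumax-supplemented RPMI. Parasites express integrated firefly luciferase. Incubation with compound lasts 48 h before luminescent detection of remaining reporter activity.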
# [29] = target: Thyrotropin receptor (Homo sapiens) (UniProt P16473); test: qHTS Assay for Antagonists of the Thyroid Stimulating Hormone Receptor (AID 488980); note: 0% is about no effect
# Procedure, shortened: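 Readout is cAMP by HTRF competition between cellular cAMP and cAMP-d2 for a cryptate-labelled antibody. Antagonism was assessed in TSHR-transfected HEK293 cells stimulated with 4 nM TSH (EC80, final) in the presence of RO 20-1724.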
# [30] = target: Thyrotropin-releasing hormone receptor (Homo sapiens) (UniProt P34981); test: qHTS for Small Molecule Agonists and Allosteric Enhancers of Human TRH Receptor: Validation Screen for Agonists (AID 493127;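 active = calcium activation more than 3 SD above the typical response in the agonist read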;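 note: intracellular calcium rise by fluo-8 fluorescence before TRH EC20 addition; 0% is about no effect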); conditions: TRH receptor agonist cell assay; at 2 µM; stronger effect = higher value
# Procedure, shortened: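 Kinetic fluorescence assay of agonist-induced calcium release: overnight-plated TRHR cells, room-temperature fluo-8 loading, baseline then compound addition with per-second reads.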
# [31] = target: Galactokinase (Homo sapiens) (UniProt P51570); test: qHTS Validation Assay for Inhibitors of Human Galactokinase (GALK) (AID 493189); note: 0% is about no effect
# Procedure, shortened: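 5 nM GALK / 100 uM galactose / 35 uM ATP, 20 mM HEPES pH8.0, 5 mM MgCl2, 60 mM NaCl, 1 mM DTT, 0.01% BSA (final). RT 1 h; Kinase-Glo Plus luminescence.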
# [32] = at 7.69 µM (top of the series) unless noted
# [33] = measured here: cell count channel max response
# [34] = measured here: lipid channel max response
# Sequence of 3',5'-cyclic-AMP phosphodiesterase 4B (Homo sapiens) (Q07343 whole entry, looked up): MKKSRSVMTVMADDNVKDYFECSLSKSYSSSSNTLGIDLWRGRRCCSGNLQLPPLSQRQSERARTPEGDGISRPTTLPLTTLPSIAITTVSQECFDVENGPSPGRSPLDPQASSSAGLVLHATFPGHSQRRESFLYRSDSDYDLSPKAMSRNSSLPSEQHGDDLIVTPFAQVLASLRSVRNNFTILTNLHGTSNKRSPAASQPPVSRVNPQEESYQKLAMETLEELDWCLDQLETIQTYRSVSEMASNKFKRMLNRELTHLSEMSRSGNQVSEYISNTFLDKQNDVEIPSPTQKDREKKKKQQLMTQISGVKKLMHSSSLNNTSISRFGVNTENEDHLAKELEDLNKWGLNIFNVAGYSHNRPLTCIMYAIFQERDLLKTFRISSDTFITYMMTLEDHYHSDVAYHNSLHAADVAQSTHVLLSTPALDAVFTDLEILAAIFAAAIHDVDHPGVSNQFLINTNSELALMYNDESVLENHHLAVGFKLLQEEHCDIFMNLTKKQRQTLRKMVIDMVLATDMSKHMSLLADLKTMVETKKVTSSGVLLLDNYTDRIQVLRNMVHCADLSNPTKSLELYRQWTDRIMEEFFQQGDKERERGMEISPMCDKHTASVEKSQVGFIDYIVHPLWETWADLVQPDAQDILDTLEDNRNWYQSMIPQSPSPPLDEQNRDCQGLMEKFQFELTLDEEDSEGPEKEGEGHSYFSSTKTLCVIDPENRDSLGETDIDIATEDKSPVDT
# Sequence of Guanine nucleotide-binding protein G(i) subunit alpha-1 (Homo sapiens) (P63096 whole entry, looked up): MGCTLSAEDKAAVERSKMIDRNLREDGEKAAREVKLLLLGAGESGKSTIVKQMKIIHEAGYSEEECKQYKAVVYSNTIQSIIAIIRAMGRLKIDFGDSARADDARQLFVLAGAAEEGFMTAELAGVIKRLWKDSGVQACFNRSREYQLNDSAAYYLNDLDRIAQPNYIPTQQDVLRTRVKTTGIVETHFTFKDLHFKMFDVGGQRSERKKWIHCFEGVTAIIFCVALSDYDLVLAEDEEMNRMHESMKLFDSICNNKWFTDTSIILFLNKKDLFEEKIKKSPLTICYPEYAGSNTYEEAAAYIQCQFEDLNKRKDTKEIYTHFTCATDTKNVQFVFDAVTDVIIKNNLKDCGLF
# Sequence of Pyruvate kinase PKM (Homo sapiens) (P14618 whole entry, looked up): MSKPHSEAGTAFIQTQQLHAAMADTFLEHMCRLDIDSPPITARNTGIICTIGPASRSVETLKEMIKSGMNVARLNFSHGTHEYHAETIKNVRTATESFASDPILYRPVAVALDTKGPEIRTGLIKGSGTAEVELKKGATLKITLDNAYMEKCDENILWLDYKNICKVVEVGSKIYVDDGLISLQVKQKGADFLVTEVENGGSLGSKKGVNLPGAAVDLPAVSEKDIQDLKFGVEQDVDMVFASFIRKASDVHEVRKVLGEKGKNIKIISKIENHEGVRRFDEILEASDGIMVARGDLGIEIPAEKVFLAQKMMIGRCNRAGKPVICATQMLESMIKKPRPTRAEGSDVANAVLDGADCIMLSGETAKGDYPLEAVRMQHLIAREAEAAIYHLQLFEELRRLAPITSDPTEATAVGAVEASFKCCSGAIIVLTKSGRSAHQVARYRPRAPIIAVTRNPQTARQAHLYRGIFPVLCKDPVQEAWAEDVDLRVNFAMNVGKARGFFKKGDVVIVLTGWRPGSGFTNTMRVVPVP
# Sequence of Pyruvate kinase (Leishmania mexicana) (Q27686 2-499 E452W): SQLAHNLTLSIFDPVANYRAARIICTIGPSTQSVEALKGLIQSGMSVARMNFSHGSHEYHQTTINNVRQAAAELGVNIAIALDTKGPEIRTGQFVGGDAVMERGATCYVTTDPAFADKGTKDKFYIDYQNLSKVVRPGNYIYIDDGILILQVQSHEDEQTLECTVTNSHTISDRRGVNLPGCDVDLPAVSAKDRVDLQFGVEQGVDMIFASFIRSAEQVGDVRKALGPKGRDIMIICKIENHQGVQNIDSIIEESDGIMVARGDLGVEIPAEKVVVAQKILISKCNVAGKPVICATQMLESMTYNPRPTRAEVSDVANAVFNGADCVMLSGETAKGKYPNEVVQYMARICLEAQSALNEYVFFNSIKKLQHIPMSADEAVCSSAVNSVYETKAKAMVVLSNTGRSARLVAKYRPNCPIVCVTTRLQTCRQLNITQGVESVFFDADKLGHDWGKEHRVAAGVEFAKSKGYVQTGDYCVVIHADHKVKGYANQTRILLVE
# Sequence of Alpha-galactosidase A (Homo sapiens) (P06280 whole entry, looked up): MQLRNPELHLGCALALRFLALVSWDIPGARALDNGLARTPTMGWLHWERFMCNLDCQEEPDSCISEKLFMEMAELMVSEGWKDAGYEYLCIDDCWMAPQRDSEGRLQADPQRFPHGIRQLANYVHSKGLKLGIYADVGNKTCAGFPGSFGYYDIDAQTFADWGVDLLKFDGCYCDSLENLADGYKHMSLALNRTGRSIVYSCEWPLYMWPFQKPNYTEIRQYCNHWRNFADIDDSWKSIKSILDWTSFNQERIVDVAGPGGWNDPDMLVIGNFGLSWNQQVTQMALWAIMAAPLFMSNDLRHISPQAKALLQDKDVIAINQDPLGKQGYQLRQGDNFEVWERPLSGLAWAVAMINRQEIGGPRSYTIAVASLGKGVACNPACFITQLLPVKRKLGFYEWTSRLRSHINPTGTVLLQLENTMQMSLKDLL
# Sequence of Muscarinic acetylcholine receptor M1 (Rattus norvegicus) (P08482 whole entry, looked up): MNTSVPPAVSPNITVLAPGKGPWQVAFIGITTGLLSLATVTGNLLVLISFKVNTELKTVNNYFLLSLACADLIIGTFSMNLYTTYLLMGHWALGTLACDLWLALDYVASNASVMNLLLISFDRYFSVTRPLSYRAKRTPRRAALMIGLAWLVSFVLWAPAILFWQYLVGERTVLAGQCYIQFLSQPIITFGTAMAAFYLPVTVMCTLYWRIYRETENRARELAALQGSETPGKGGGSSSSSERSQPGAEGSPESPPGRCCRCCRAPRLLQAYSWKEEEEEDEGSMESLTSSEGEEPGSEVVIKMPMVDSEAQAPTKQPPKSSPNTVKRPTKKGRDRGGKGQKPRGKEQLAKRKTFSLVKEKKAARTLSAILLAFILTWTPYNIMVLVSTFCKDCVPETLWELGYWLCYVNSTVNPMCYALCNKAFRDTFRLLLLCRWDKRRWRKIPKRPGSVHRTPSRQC
# Sequence of Glucocorticoid receptor (Homo sapiens) (P04150 whole entry, looked up, the tested form may be a part): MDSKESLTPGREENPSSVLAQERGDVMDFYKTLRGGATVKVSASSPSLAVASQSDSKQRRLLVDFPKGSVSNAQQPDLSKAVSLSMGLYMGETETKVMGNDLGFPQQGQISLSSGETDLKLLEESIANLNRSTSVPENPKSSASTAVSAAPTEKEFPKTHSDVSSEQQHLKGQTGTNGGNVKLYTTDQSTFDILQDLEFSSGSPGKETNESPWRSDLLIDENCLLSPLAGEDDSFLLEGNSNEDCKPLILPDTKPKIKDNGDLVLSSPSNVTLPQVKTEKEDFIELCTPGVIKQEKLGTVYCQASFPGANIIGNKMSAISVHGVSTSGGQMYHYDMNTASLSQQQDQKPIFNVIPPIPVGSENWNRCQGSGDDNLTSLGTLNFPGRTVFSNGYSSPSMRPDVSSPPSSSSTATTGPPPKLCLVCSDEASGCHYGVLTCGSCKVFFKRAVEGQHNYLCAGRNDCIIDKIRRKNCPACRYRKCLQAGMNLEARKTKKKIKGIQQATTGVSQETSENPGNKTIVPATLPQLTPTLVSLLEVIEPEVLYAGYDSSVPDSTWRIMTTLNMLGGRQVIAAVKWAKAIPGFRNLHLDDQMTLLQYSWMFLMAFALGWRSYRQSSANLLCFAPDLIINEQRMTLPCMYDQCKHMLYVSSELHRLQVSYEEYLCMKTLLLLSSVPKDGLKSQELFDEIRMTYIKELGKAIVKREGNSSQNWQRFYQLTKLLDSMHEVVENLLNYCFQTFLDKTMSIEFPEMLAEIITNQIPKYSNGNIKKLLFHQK
# Sequence of Ferritin light chain (Equus caballus) (P02791 2-175 limits assumed): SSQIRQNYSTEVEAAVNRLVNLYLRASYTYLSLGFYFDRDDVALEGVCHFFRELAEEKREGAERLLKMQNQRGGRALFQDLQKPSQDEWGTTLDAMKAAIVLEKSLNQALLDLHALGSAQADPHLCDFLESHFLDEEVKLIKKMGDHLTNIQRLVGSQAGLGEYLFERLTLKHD
# Sequence of DNA repair nuclease/redox regulator APEX1 (Homo sapiens) (P27695 whole entry, looked up): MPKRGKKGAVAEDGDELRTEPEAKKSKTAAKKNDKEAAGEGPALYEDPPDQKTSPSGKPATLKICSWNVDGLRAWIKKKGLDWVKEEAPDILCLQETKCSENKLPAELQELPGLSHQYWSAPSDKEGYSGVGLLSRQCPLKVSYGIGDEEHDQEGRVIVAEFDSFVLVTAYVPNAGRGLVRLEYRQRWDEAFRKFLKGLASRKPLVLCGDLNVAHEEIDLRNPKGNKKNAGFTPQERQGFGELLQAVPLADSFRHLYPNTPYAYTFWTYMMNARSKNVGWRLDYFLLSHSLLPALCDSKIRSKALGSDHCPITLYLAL
# Sequence of Cytochrome P450 1A2 (Homo sapiens) (P05177 whole entry, looked up): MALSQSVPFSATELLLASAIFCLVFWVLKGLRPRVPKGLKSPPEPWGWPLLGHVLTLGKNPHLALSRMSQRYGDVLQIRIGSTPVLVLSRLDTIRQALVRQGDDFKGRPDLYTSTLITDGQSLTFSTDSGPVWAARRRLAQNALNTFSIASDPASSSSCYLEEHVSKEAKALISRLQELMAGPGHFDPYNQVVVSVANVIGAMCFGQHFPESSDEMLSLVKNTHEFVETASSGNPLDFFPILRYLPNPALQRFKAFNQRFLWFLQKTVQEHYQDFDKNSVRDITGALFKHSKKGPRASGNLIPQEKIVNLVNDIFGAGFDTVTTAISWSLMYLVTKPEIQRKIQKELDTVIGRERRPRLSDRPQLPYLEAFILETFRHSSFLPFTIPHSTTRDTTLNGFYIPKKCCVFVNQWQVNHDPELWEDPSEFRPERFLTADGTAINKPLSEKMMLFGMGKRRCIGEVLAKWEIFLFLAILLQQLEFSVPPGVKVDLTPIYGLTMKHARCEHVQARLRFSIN
smiles,measurement,setting,value
COCC(=O)N1CCC2(CC1)CCN(c1ccccn1)CC2,"activity change, negative = inhibition",[1]; [32],-16.4% (inactive)
same,Potency,[2],inactive
same,"activity change, negative = inhibition",[3]; [32],-3.68% (inactive)
same,"activity, negative = inhibition",[4]; [32],-8.73% (inactive)
same,Potency,[5],> 46000 nM (inactive)
same,outcome,[6],inactive
same,Potency,[7],inactive
same,"activity change, negative = inhibition",[8]; at 57.5 µM (top of the series),2.07% (inactive)
same,max response,[8]; [33],0.785%
same,max response,[8]; [34],4.41%
same,Potency,[9],inactive
CCCNC[C@H](O)COc1ccccc1C(=O)CCc1ccccc1,"activity change, negative = inhibition",[1]; at 17.2 µM (top of the series),6.84% (inactive)
same,"activity change, negative = inhibition",[1]; at 38 µM (top of the series),18.1% (inactive) and 7.01% (inactive)
same,"activity change, negative = inhibition",[3]; at 17.2 µM (top of the series),3.46% (inactive)
same,"activity change, negative = inhibition",[3]; at 38 µM (top of the series),1.4% (inactive) and 9.3% (inactive)
same,"activity, negative = inhibition",[4]; at 17.2 µM (top of the series),-4.64% (inactive)
same,"activity, negative = inhibition",[4]; at 38 µM (top of the series),-19.1% (inactive) and -13.3% (inactive)
same,outcome,[6],inactive
same,Potency,[7],inactive
same,outcome,[10],inactive
same,Potency,[11],inactive
same,Potency,[12],inactive
same,outcome,[13],inactive
same,outcome,[14],inactive
same,outcome,[15],inactive
same,"activity change, negative = inhibition",[8]; at 25.7 µM (top of the series),-1.16% (inactive)
same,"activity change, negative = inhibition",[8]; at 57.5 µM (top of the series),-2.08% (inactive)
same,max response,[8]; [33],-11.4% and -51.8%
same,max response,[8]; [34],-13.7% and -51.9%
same,Potency,[16],inactive
same,Potency,[17],inactive
same,Potency,[18],316 nM (active)
same,Potency,[19],891 nM (active)
same,Potency,[20],2000 nM (active)
same,Potency,[21],1120 nM (active)
same,Potency,[22],282 nM (active)
same,Potency,[23],1120 nM (active)
same,outcome,[24],inactive
same,Potency,[25],inactive
same,outcome,[26],inactive
same,Potency,[27],2620 nM (active)
same,Potency,[28],2080 nM (active)
same,outcome,[29],inactive
same,activation,[30],3.19% (inactive)
same,outcome,[31],inactive
